# According to PubChem BioAssay AID818 (SRMLSC, 2007):
# Screen size: about 140,000 compounds; about 2,100 (1.5%) were called active. The full list was thinned out, with actives kept by preference. Unmarked numbers belong to inactive results.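 How the source made its calls: active means viability at or under a set limit, the compound median less 4 SD (cut at about 6% in these data); inactive means the rest.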
# Test: primary screen for growth suppressors in beta-catenin knockout HCT116 cells (colon tumor, human) (AID 818);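 further: 0% = Hyamine 1622 control at 20 µM and 100% = untreated cell control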
# Settings: CellTiter-Glo, 60 h, at 10 µM, hits give low values
row,Structure (SMILES),viability
1,COc1cc(/C=N\NC(=O)CNC(=O)c2cccc([N+](=O)[O-])c2)ccc1O,79%
2,S=C(NCc1ccc(Cl)cc1)NC1CCCCC1,66%
3,COc1cc(/C=C2\SC(=S)N(Nc3ncc(C(F)(F)F)cc3Cl)C2=O)cc(OC)c1OC,109%
4,CCCC(NS(=O)(=O)c1ccc(OC)cc1)C(=O)O (configuration not stated),92.4%
5,COc1cc2c(cc1OC)C(Nc1ccc(S(N)(=O)=O)cc1)=NC(C)(C)C2,101%
6,O=C(NC(=S)Nc1ccc2oc(=O)ccc2c1)c1ccc(-c2cccc(Cl)c2Cl)o1,101%
7,CSc1nc(-c2ccccc2)nc(C(Cl)Cl)n1,3.63% (active)
8,CCN(C(=O)COc1cccnc1[N+](=O)[O-])C1CCS(=O)(=O)C1 (configuration not stated),85.6%
9,O=S(=O)(NCC1CCCO1)c1cnc(Cl)c(Cl)c1 (configuration not stated),69.3%
10,CCN1/C(=C/c2ccc3ccc(C)cc3[n+]2CC)Sc2ccccc21,2.41% (active)
11,CSCCC(Nc1ccc(S(=O)(=O)N2CCOCC2)cc1[N+](=O)[O-])C(=O)OCC(=O)N(C(C)C)C(C)C (configuration not stated),92.2%
12,CCNc1nc(NC(C)C)nc(N2CC(=O)N(CC(=O)OCC)C2=N)n1,94.3%
13,O=C(Nc1c2c(nc3ccccc13)CCCC2)c1ccccc1Br,83.6%
14,O=C(CSC(=S)N1CCOCC1)c1ccccc1,98.3%
15,CCOC(=O)c1c(C)[nH]c(=S)c(C#N)c1-c1ccccc1,101%
16,Cc1ccc(CCCOC(=O)C[N+]2(C)CCCC2)cc1,97%
17,CCCCCC(=O)NC(=S)NNC(=O)c1ccc([N+](=O)[O-])cc1,42.3%
18,CCCCCC(=O)Nc1ccc(C(=O)N/N=C/c2ccc([N+](=O)[O-])cc2)cc1,4.26% (active)
19,Cc1ccc(S(=O)(=O)NCCSc2ccccc2)cc1[N+](=O)[O-],104%
20,O=C(/C=C/c1ccccc1)c1ccccc1O,83.6%
21,c1ccc2c(c1)CSc1sccc1C2=C1CCNCC1,3.31% (active)
22,COc1ccc(CCNc2cc(C)nc3c(-c4ccc(Cl)cc4)c(C)nn23)cc1OC,74.8%
23,COc1ccc(NC(=O)/C(Cl)=C(/Cl)S(=O)Cc2ccc(C)cc2)cn1 (configuration not stated),0.98% (active)

row,Structure (SMILES),viability
1,COc1ccc(CN2CN(C(C)C)CSC2=S)cc1,5.75% (active)
2,COC(=O)C1NN=C(C(=O)c2ccc(Br)cc2)C1c1cccc(Br)c1 (configuration not stated),96.8%
3,COc1ccc(C(=O)O/N=C(\N)Cc2ccc(Cl)cc2Cl)cc1OC,79.8%
4,CC(=O)c1c(O)cc2n(c1=O)-c1ccc(Cl)cc1C2(C)C,91.5%
5,N#CC1=C(N)Oc2c(sc3ccccc23)C1c1ccco1 (configuration not stated),3.24% (active)
6,C/C(=N\N1CCN(Cc2ccc(C)cc2)CC1)c1ccco1,99.1%
7,O=C(CC(=O)Nc1ccc(Cl)c(Cl)c1)N/N=C/c1ccc(O)cc1,81%
8,COc1ccc(Oc2c(Cl)cnn(-c3ccccc3)c2=O)cc1,5.5% (active)
9,O=C(/C(=C/c1cccc(Cl)c1)c1nc2ccccc2[nH]1)c1ccccc1,1.3% (active)
10,CC(=O)Nc1cccc(/C(C)=N/NC(=O)c2c(-c3ccccc3Cl)noc2C)c1,54.6%
11,CSc1nc(C)cc(SC(C(C)=O)C(=O)Nc2ccccc2)n1 (configuration not stated),88.4%
12,O=C(CC1NCCNC1=O)Nc1cc(Cl)cc(Cl)c1 (configuration not stated),87.8%
13,S=c1[nH]nc(-c2cccnc2)n1/N=C/C(Cl)=C\c1ccccc1,10.2%
14,COc1ccc(C(C(=O)NC2CCCCC2)N(C(=O)Cc2c[nH]c3ccccc23)c2ccccc2)cc1OC (configuration not stated),63.4%
15,CCC1(C(=O)c2ccccc2)C(c2cccc([N+](=O)[O-])c2)C1(C(=O)OC)C(=O)OC (configuration not stated),82.6%
16,CCOc1ccc(Br)cc1S(=O)(=O)Nc1cccc(S(=O)(=O)N(CC)CC)c1,96.4%
17,COc1cc2c(cc1OC)C(C(C)C)=NC(C)(C)C2,95.1%
18,FC(F)Oc1ccccc1NC(=S)Nc1cccc(Cl)c1Cl,94.2%
19,O=C(c1c(Cl)nc2sccn12)N1CCCc2ccccc21,91.5%
20,CC(C)OCCCNc1ncnc2c1[nH]c1ccc(F)cc12,9.7%
21,Cc1ccc(/C=N/NC(=O)COc2ccccc2-c2ccccc2)cc1,13.9%
22,Cn1ncc2c(NNC(=O)Cc3cccc4ccccc34)ncnc21,86.8%
23,O=C(Nc1ccccc1F)c1ccccc1-c1ccc(C(F)(F)F)cc1,77.4%

row,Structure (SMILES),viability
1,COC(=O)C(NC(=O)c1ccc(OC)cc1)(Nc1ncc(S(=O)(=O)c2ccc([N+](=O)[O-])cc2)s1)C(F)(F)F (configuration not stated),77.8%
2,O=C(O)C1CC(=O)N(Cc2cccnc2)C1 (configuration not stated),90.7%
3,Nc1ccc(Nc2ccccc2)cc1,5.41% (active)
4,Cc1[nH]n(-c2cccc(Cl)c2)c(=O)c1/C=N/n1c(C)nc2ccccc2c1=O,85.9%
5,COc1ccccc1N1CCN(C(=O)C(=O)N/N=C/c2ccccc2F)CC1,104%
6,N#C/C(=C(/O)COc1cccc2ccccc12)c1nc2ccccc2[nH]1,79.3%
7,O=C(c1ccc(S(=O)(=O)c2ccccc2)cc1)N1CCCCCC1,93.2%
8,COc1ccccc1/C=N\Nc1cc(C)nc(-n2nc(C)cc2C)n1,3.9% (active)
9,Cc1coc2c(O)cc3c(c12)OC1(N2CCCCC2)C(=O)NCCCC31 (configuration not stated),2.34% (active)
10,OCCCN1c2ccccc2Nc2nnc(-c3ccccc3)cc21,46.3%
11,COc1ccc(CCN(C(=O)COc2ccccc2)c2nc(-c3ccccc3)cs2)cc1OC,77.2%
12,O=C(NCCN1CCN(Cc2ccccc2)CC1)c1cc2c(=O)[nH]c3ccccc3c2s1,1.35% (active)
13,CCCCC(C(=O)OCC(=O)c1ccc(OC)cc1)N1C(=O)c2ccccc2C1=O (configuration not stated),103%
14,Cc1cccc(NC(=O)Cn2c(=O)n(Cc3ccccc3)c(=O)c3c(C)c(C)sc32)c1,77%
15,Cc1ccc(C(=O)NC(=S)NCCN2CCOCC2)cc1,101%
16,CCOC(=O)c1cnc(-c2ccccc2)nc1Oc1ccc(C)cc1,89.3%
17,Cc1ccc(C)c(NC(=O)CCC(=O)NNC(=O)c2cccs2)c1,96.8%
18,CC(C)(C)c1ccc(C(=O)CSc2ncn[nH]2)cc1,94.5%
19,O=C(Nc1ccccc1)/C(=C/c1ccc([N+](=O)[O-])cc1)NC(=O)c1ccccc1,87.1%
20,CC(C)C(=O)Nc1cccc(NC(=O)c2ccc([N+](=O)[O-])cc2Cl)c1,96%
21,Cc1nn(-c2ccccc2)c(-n2cccc2)c1C(=O)O,95.6%
22,COc1ccc(O[C@H]2C=C[C@@H](c3ccccc3)O[C@@H]2CO/N=C/C[C@@H]2C=C[C@H](OC(C)=O)[C@@H](COC(C)=O)O2)cc1,88.8%
23,CC(CC(=O)Nc1cc(C(F)(F)F)ccc1Cl)c1ccccc1 (configuration not stated),61.2%

row,Structure (SMILES),viability
1,Cc1cc(Br)ccc1NC(=O)C1CCCO1 (configuration not stated),96.2%
2,Cc1ccc(C)c(NC(CC(=O)c2ccccc2)C(=O)OCC(=O)c2cccs2)c1 (configuration not stated),86.5%
3,COc1ccc(/C=C(/NC(=O)c2ccc(C)cc2)c2nc3ccccc3[nH]2)cc1OC,87.3%
4,CC(=O)NS(=O)(=O)c1ccc(NC(=O)C2C3C=CC(C3)C2C(=O)O)cc1 (configuration not stated),98.2%
5,Cc1ccc(-n2c(SCC(=O)N/N=C/C=C/c3ccccc3[N+](=O)[O-])nc3ccccc3c2=O)cc1,83.5%
6,O=C(COc1ccc(/C=N/NC(=O)c2ccc(O)cc2)cc1)Nc1ccc([N+](=O)[O-])cc1,64.3%
7,CCC(C)(C)C1CCC(=NNC(=O)c2ccc(Br)o2)CC1 (configuration not stated),94.6%
8,COc1ccc(C(CCN(Cc2ccc(OC)c(OC)c2)C(=O)CCl)c2ccccc2)cc1 (configuration not stated),1.9% (active)
9,CN(C)CCCn1c(N)c(C#N)c2nc(C#N)c(C#N)nc21,5.78% (active)
10,CCN(CC)c1ccc(/C=N/Nc2nc(C)cc(C)n2)c(O)c1,5.53% (active)
11,Cc1sc2nc(CC(N)=O)[nH]c(=O)c2c1-c1ccccc1,90.4%
12,O=C1c2ccccc2NC(c2ccc(-c3cccc(Cl)c3)o2)N1O (configuration not stated),2.84% (active)
13,COc1cccc(/C=N/NC(=O)c2cccc([N+](=O)[O-])c2)c1OS(=O)(=O)c1ccc(C)cc1,80.7%
14,C/C(CCC(=O)OC[C@H]1O[C@H](C#Cc2ccccc2)C=C[C@@H]1Oc1ccc(C)cc1)=N\OC[C@@H](O)[C@H]1O[C@@H]2OC(C)(C)O[C@@H]2[C@H]1O,86.2%
15,COc1ccc2nc(Nc3nc4ccc(NC(C)=O)cc4s3)sc2c1,2.25% (active)
16,Fc1ccc2c(c1)C(c1cccnc1)=NNC(c1cccs1)=N2,40.4%
17,Nc1nc(SCC(=O)NNc2c(Cl)cc(Cl)cc2Cl)n[nH]1,98.6%
18,O=C1Nc2ccccc2C12Nc1ccccc1S2 (configuration not stated),86.2%
19,CC(=O)Nc1ccc(NC(=O)C(C)OC(=O)c2ccccc2C(=O)c2ccc(Cl)c([N+](=O)[O-])c2)cc1 (configuration not stated),8.71%
20,COc1ccc(OC(C)C(=O)NCCc2nc3ccccc3[nH]2)cc1 (configuration not stated),99.8%
21,CCC(=O)Nc1ccc(C(=O)Nc2ccc3c(c2)C(=O)N(CC2CCCO2)C3=O)cc1 (configuration not stated),93.3%
22,c1ccc2cc3c(NCCN4CCOCC4)ccnc3cc2c1,2.37% (active)
23,CCOC(=O)c1cc2n(c1C)-c1ccccc1C2=O,90.9%
